# From PubChem BioAssay AID449739 (Vanderbilt High Throughput Screening Facility, 2010)
# Hit rate of the full screen: of about 100,000 compounds, about 4,200 (4.2%) were called active. This is one part of a sample in which actives are shown more often than they occur.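 How the source made its calls: active means single-dose well whose peak fluorescence ratio is a statistical outlier from its plate by either plate-standardised score or position-corrected B-score; inactive means the rest.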
# Target: Voltage-dependent T-type calcium channel subunit alpha-1H (Homo sapiens) (UniProt O95180)
# Experiment: Cav3.2 calcium influx blockers – cell-based, Fluo-4 calcium fluorescence, FDSS, MLSMR library, primary screen (AID 449739)
# Settings: Cav3.2-expressing cells, at 10 µM, active compounds read low
# Chain of Voltage-dependent T-type calcium channel subunit alpha-1H (Homo sapiens) (O95180 whole entry, looked up): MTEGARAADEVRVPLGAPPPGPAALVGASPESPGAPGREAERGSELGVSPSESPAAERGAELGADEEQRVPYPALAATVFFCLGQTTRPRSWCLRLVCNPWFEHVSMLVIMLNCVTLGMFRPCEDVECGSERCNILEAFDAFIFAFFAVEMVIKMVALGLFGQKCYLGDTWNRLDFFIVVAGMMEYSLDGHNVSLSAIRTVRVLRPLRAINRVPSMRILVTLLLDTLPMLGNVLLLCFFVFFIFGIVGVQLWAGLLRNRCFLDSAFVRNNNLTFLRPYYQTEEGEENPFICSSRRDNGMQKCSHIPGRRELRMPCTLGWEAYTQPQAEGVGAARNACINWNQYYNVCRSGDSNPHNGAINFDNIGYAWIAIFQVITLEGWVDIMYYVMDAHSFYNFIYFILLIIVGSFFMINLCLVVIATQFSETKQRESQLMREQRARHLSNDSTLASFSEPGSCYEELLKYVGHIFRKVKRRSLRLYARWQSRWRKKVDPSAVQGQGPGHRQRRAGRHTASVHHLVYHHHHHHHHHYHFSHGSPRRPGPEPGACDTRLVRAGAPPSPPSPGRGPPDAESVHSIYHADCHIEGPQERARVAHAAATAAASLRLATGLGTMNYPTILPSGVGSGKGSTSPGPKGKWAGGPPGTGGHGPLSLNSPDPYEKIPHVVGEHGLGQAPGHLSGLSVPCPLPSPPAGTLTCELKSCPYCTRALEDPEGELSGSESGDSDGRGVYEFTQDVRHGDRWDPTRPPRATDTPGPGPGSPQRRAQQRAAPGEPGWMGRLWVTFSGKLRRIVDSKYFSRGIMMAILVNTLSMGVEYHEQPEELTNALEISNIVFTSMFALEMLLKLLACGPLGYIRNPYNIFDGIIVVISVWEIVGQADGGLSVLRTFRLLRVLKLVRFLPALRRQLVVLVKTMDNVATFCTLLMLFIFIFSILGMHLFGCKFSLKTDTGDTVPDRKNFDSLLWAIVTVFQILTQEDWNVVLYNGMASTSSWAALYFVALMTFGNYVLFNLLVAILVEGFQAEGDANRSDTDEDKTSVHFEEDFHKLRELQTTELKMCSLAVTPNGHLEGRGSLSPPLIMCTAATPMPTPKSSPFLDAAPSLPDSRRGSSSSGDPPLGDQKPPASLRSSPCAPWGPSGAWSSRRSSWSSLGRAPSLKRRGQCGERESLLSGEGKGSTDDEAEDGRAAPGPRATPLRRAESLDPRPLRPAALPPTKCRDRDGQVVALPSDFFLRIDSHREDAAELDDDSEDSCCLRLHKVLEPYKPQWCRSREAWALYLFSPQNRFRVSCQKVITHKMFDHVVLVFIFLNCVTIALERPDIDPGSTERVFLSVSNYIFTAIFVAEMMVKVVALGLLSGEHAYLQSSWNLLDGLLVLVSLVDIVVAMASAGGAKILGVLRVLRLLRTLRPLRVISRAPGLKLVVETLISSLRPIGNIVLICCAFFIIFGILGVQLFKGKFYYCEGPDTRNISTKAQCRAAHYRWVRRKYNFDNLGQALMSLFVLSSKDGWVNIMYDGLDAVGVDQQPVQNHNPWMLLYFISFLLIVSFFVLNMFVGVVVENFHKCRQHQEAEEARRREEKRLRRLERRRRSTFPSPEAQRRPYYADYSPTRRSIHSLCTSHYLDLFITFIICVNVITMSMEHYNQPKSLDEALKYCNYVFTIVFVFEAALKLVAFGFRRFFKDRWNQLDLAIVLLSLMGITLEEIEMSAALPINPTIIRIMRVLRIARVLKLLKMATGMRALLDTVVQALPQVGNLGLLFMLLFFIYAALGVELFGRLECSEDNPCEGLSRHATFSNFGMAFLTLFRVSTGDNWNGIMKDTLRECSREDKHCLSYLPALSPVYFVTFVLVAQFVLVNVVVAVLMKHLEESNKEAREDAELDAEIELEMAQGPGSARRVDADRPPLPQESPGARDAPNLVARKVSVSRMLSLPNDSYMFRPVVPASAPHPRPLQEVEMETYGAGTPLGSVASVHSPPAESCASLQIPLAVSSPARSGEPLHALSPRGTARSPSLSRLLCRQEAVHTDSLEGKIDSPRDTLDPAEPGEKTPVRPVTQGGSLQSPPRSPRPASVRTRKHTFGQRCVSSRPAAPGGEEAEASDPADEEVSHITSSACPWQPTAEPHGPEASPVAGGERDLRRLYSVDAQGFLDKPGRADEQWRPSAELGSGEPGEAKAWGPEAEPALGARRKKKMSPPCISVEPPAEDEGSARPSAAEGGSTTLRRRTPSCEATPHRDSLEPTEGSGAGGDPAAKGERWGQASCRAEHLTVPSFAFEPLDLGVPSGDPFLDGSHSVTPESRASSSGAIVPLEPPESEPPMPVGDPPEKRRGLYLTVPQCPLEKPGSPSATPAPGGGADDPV
row,SMILES,B-score
1,CC(C)N(C(=O)COC(=O)c1ccccc1C(=O)N1CCN(c2ccc(F)cc2)CC1)C(C)C,0.00273 (inactive)
2,CCCN(CCC)C(=O)C1c2ccccc2Oc2ccccc21,-4.57 (active)
3,O=C(c1ccc(Cl)cc1)c1cnc(Nc2ccccc2)s1,0.657 (inactive)
4,Cn1ccnc1-c1nnn(-c2ccc(F)cc2)n1,-0.241 (inactive)
5,C#CCN(N(C)c1ncc(C(F)(F)F)cc1Cl)S(=O)(=O)c1ccc2ccccc2c1,-1.26 (inactive)
6,CC(C)[C@@H]1NC(=O)c2cc([N+](=O)[O-])cc(I)c2NCCC[C@@H](C(=O)NC(CC(=O)O)C(N)=O)NC(=O)[C@H](CO)NC1=O (stereo partly drawn),0.105 (inactive)
7,CCN1CCN(CCCCOc2ccccc2F)CC1,0.893 (inactive)
8,Cc1ccc(-n2c(SCC(=O)Nc3ccc4c(c3)OCO4)nnc2-c2ccoc2C)cc1,-0.45 (inactive)
9,Cc1cn(C)c(=O)n(C)c1=O,0.776 (inactive)
10,N#Cc1ccc(Oc2cc(C(F)(F)F)nc(-c3ccccn3)n2)cc1,-0.0658 (inactive)
11,O=C(Cn1cc(C(=O)c2cccs2)c2ccccc21)NCc1cccs1,-4.4 (active)
12,Cc1ccc2cc(CCNC(=O)c3ccc4c(c3)OCO4)c(=O)[nH]c2c1,0.446 (inactive)
13,CCN(CC)C(=O)CN(c1cccc(OC)c1)S(=O)(=O)c1ccc(C)cc1,0.247 (inactive)
14,C=C(C)C(=O)Nc1cccc(C2=NOC3(C2)C[C@H](C(N)=O)N(C(=O)C(c2ccccc2)c2ccccc2)C3)c1 (stereo partly drawn),-0.703 (inactive)
15,CCOC(=O)c1ccc(N2C(=O)CC(N3CC(C)OC(C)C3)C2=O)cc1 (stereo not drawn),0.246 (inactive)
16,O=c1[nH]snc1-c1c(Cl)cccc1Cl,0.688 (inactive)
17,COc1cc(NS(=O)(=O)c2ccc(N=Cc3c(C)[nH]n(-c4ccccc4)c3=O)cc2)nc(OC)n1,1.56 (inactive)
18,CC1Cc2ccccc2N1CC(=O)Nc1ccc2c(c1)OC(F)(F)O2 (stereo not drawn),-4.17 (active)
19,COc1ccc(NC(=O)c2c(SC)nsc2SC)cc1,0.226 (inactive)
20,Cc1cccc(NC(=O)C2CC(=O)OC23CCCC3)c1 (stereo not drawn),2.01 (inactive)
21,CCOC(=O)C(C)Sc1nc2ccccc2c(=O)n1CC1CCCCC1 (stereo not drawn),-2.88 (inactive)
22,CCOC(=O)CSC1=C(C#N)C(c2ccco2)C(C(=O)OCc2ccccc2)=C(C)N1 (stereo not drawn),-3.01 (inactive)

row,SMILES,B-score
1,Cc1nc(-c2ccc(Cl)cc2)sc1C1(C)CC(c2ccccc2F)=NO1 (stereo not drawn),1.15 (inactive)
2,CCCC(=O)NC(C)C(c1cccs1)N1CCN(c2ccccc2)CC1 (stereo not drawn),-0.0337 (inactive)
3,CCCc1nc2ccccc2c(=O)n1/N=C/c1ccc(O)c(O)c1,0.0906 (inactive)
4,O=c1c2ccccc2c(-c2ccc(F)cc2)nn1-c1ccc(C(F)(F)F)cc1,0.392 (inactive)
5,C/C=C(\C)C(=O)NCCN1C2=NC[C@H](Cc3ccc(O)cc3)N2C[C@@H]1Cc1ccc(OC)cc1,-0.0234 (inactive)
6,O=C(Cc1c[nH]c2ccccc12)OCCOC(=O)Cc1c[nH]c2ccccc12,-6.55 (active)
7,C=C1C2C[C@H](O)C(C)(C)[C@@]2(O)[C@H](O)C[C@]23C[C@@](C)(O)[C@H](CC[C@H]12)[C@H]3O (stereo partly drawn),0.00132 (inactive)
8,CS(=O)(=O)N(CC(=O)Nc1ccc(Cl)c(Cl)c1)C1CCCCC1,-4.14 (active)
9,Cc1cccc(N(CC(=O)N2CCOCC2)S(C)(=O)=O)c1,0.326 (inactive)
10,CC(C)C[C@H](NC(=O)Nc1cccc(C(F)(F)F)c1)C(=O)O,0.25 (inactive)
11,O=C(COC(=O)c1ccccc1NC(=O)c1ccco1)Nc1ccc2c(c1)OC(F)(F)O2,-1.68 (inactive)
12,FC(F)(F)c1nc2ccccc2nc1N/N=C/c1ccc(Cl)cc1,-0.00807 (inactive)
13,O=C(CSC1=Nc2ccccc2C2=NC(CC(=O)NCc3ccco3)C(=O)N12)NCc1ccco1 (stereo not drawn),0.442 (inactive)
14,CCc1nnc(NC(=O)CSc2nnc(Cc3ccccc3)n2-c2ccc(OC)cc2)s1,-1.29 (inactive)
15,COC(=O)C1=C(C(=O)OC)[C@@H]2N(C)c3ccccc3[C@@]23C[C@@H](C(=O)OC)N(C(C)=O)C3=N1,0.294 (inactive)
16,CC(=O)c1ccc2c(ccc3ccccc32)c1,-0.705 (inactive)
17,O=C(Cn1c(=O)sc2ccccc21)Nc1ccc2c(c1)OCCO2,0.666 (inactive)
18,Cn1c2ccccc2c2c(C(=O)N3CCN(c4ccc(F)cc4)CC3)cn(C3CCCC3)c(=O)c21,-5.04 (active)
19,CCOC(=O)/C(=C\c1ccc([N+](=O)[O-])cc1)C(=O)c1cc(C(C)=O)c(Nc2ccccc2)s1,0.717 (inactive)
20,COC(=O)c1cccc(NC(=O)CSc2nc(C)cc(=O)[nH]2)c1,0.842 (inactive)
21,CCOC(=O)c1ccc(NC(=O)c2c(N)n(C)c(=O)[nH]c2=O)cc1,-2 (inactive)
22,CCc1nnc(SCc2cccc(F)c2)nc1CC,-2.53 (inactive)

row,SMILES,B-score
1,O=c1cc(CO)oc(C(Nc2cccc(C(F)(F)F)c2)c2ccccn2)c1O (stereo not drawn),-0.112 (inactive)
2,CCCC(=O)Nc1c(O)c2ccccc2[nH]c1=O,-0.361 (inactive)
3,COc1ccc(NC(=S)N2N=CCC2c2ccccc2)cc1 (stereo not drawn),0.319 (inactive)
4,Cc1occc1C(=O)NNC(=S)NCC(C)C,-0.334 (inactive)
5,Cc1ccc2cc(CCNC(=O)c3c(-c4ccccc4Cl)noc3C)c(=O)[nH]c2c1,-4.54 (active)
6,CCOC(=O)c1ccc(NC(=O)c2nc[nH]c2C(=O)N[C@@H](CCCCNC(=O)OC(C)(C)C)C(=O)OC(C)(C)C)cc1,-0.307 (inactive)
7,CC1=C(N2CCN(c3ncccn3)CC2)CCC1=O,0.282 (inactive)
8,CS(=O)(=O)N(CC(=O)N1CCN(Cc2ccc3c(c2)OCO3)CC1)c1ccc2c(c1)OCO2,1.42 (inactive)
9,O=C1c2ccccc2S(=O)(=O)N1CC(O)Cn1c2ccccc2c2ccccc21 (stereo not drawn),-5.05 (active)
10,Cc1ccccc1NC(=O)C(C)c1ccc(-c2ccccc2)c(F)c1 (stereo not drawn),-0.689 (inactive)
11,Cc1nn(C)cc1C(=O)NNC(=S)Nc1ccc(Cl)cc1,-0.0884 (inactive)
12,CN1CCN(c2nc3c(c(=O)[nH]c(=O)n3C)n2Cc2cccc3ccccc23)CC1,0.465 (inactive)
13,COC(=O)c1ccc(NC(=O)CSc2nnc(Cc3cccn3C)n2-c2ccc(F)cc2)cc1,-9.38 (active)
14,CC(C)C(=O)OCC(=O)Nc1ccc2c(c1)CCC2,0.246 (inactive)
15,COC(=O)C(CC(=O)Nc1cc(C)ccc1C)Nc1ccccc1OC (stereo not drawn),-0.376 (inactive)
16,Cc1cccc(OCc2nnc(SCn3nnc4ccccc4c3=O)o2)c1,-6.05 (active)
17,C/C=C(/C)C(=O)O[C@@H]1c2cc3c(c4c2[C@@]2(CO4)C(=O)C(OC)=C(OC)C=C2C[C@@H](C)[C@H]1C)OCO3,-0.0512 (inactive)
18,CC1Cc2ccccc2N1C(=O)CSc1nc2ccccc2o1 (stereo not drawn),-4.15 (active)
19,O=C(NC1CC1)C1=C[C@H](c2coc3ccccc3c2=O)C[C@H](OCCCCO)O1,0.0579 (inactive)
20,NC(=O)[C@H]1CC2(CC(c3cccc(NC(=O)[C@H]4CCC(=O)N4)c3)=NO2)CN1C(=O)c1ccccc1C(=O)c1ccccc1 (stereo partly drawn),-0.157 (inactive)
21,CC(C)n1cnc2c(Nc3cccc(Cl)c3)nc(N(CCO)CCCO)nc21,-0.405 (inactive)
22,O=c1c2ccccc2nc(N/N=C/c2ccccc2)n1O,-5.17 (active)

row,SMILES,B-score
1,O=C(CSc1nnc(-c2ccccc2)o1)N1CCOCC1,-0.483 (inactive)
2,COc1cccc(N(CC(=O)NC2CCCC2)C(=O)Cn2nnc(-c3ccc(C)cc3)n2)c1,-4.56 (active)
3,O=C(CSCc1ccc([N+](=O)[O-])cc1)Nc1cccc(C(=O)Nc2ccccc2C(=O)O)c1,-1.32 (inactive)
4,O=C(Nc1cccc2ncccc12)C(Cl)(Cl)Cl,1.36 (inactive)
5,CC1=CC(C)(C)N(C(=O)CSc2nnc(-c3ccccc3)o2)c2ccc(C)cc21,-4.16 (active)
6,CN1CCN(C(CNS(=O)(=O)c2cccs2)c2cccnc2)CC1 (stereo not drawn),-0.131 (inactive)
7,CCCc1[nH]nc2c1C(c1ccc(Br)s1)C(C#N)=C(N)O2 (stereo not drawn),0.903 (inactive)
8,Cc1cc(C)cc(OCc2nnc(SCC(=O)Nc3ccccc3)o2)c1,0.346 (inactive)
9,CCOC(=O)CN1C(=O)N[C@@H](c2ccc(Br)cc2)C(C(C)=O)=C1C,1.08 (inactive)
10,Cc1cccc(C(=O)Nc2ccccc2-c2nnn(CC(=O)Nc3ccc4c(c3)OCCO4)n2)c1,0.0432 (inactive)
11,Cc1ccc(-c2csc(NCCc3nc4cc(Cl)c(Cl)cc4n3CCOCCO)n2)cc1,-0.914 (inactive)
12,Cc1onc(-c2c(Cl)cccc2Cl)c1C(=O)c1c[nH]c(C(=O)NC2CC2)c1,0.359 (inactive)
13,O=C(c1cc2sccc2n1Cc1ccc(F)cc1)N1CCc2ccccc21,-3.42 (inactive)
14,Cc1ccc(Cl)cc1NC(=O)COC(=O)C1CCCCC1,-0.13 (inactive)
15,O=C(CC1NCCNC1=O)Nc1ccc(Oc2ccccc2)cc1 (stereo not drawn),-5.21 (active)
16,COc1ccc(/C=C/C(=O)Nc2c(C)nn(C)c2C)cc1COc1ccc(Br)cc1,-1.13 (inactive)
17,COC(=O)c1cc(OC)ccc1-c1ccc(OC)cc1,0.191 (inactive)
18,O=C(CSc1nnc(-c2c[nH]c3ccccc23)o1)c1ccccc1,0.381 (inactive)
19,CC1CC(C)CN(CC(=O)N2c3ccccc3CCc3ccccc32)C1 (stereo not drawn),-3.85 (inactive)
20,CCOc1ccc(NC(=O)CC2NCCNC2=O)cc1 (stereo not drawn),0.0128 (inactive)
21,Cc1cc([N+](=O)[O-])ccc1NCc1cccc([N+](=O)[O-])c1,0.0686 (inactive)
22,C=CCC1(C(=O)N(C)Cc2ccccc2)CCN(C(=O)OC(C)(C)C)CC1,-0.119 (inactive)
